Results on 20 molecules are retold here after ChEMBL document CHEMBL3988442, “University of Dundee, Small-Polar-MMV Screening Library” (2021).

This assay has as its target T1, Tyrosyl-tRNA synthetase, putative (Trypanosoma cruzi (strain CL Brener)) (UniProt Q4DSP6).
T1 sequence (whole entry): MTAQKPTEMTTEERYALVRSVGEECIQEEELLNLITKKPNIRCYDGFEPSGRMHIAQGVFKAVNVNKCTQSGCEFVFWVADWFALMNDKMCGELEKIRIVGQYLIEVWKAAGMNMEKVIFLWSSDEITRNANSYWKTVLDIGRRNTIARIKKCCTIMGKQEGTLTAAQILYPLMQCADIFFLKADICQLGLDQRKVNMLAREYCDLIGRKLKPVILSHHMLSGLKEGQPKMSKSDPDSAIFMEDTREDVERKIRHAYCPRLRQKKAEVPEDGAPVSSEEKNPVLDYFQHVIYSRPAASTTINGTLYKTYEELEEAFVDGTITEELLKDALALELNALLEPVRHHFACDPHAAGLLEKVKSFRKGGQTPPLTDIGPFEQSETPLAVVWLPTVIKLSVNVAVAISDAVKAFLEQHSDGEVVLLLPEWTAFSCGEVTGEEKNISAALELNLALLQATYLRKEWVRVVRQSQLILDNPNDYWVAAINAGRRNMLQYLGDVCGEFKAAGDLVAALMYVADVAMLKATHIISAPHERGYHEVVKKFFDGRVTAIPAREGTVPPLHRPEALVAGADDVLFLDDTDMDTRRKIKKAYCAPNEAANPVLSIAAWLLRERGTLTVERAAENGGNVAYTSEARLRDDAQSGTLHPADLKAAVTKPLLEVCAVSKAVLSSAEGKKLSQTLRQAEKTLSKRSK
Put plainly: Trypanosoma cruzi tyrosyl tRNA synthetase (TcYRS) SOP. It counts as functional. Also on record: scale not given: direction of the effect not stated beside the values. The settings on record: 30 µM.
On to `O=C1COC2(CCN(C(=O)c3ccco3)CC2)CN1Cc1ccccn1`, for which the Percent Effect amounted to 20%.

As for `Cc1ccn(-c2cccc(C(=O)N3CCCC(n4ccnc4C)C3)c2)n1` (stereo not given), the Percent Effect stood at 9.41%.

As for `Cc1ccoc1-c1nnc(CN2CCn3c(nnc3C3CC3)C2)o1`, the Percent Effect is -10.3%.

With `CC(=O)N1CCCC1c1csc(Nc2cnccn2)n1` (stereo not given), the Percent Effect was determined as 10%.

Consider `Fc1ccc(-c2nnc(CN3CCn4c(nnc4C4CC4)C3)o2)cc1`, for which the Percent Effect came to 15.4%.

Turning to `CC(C)c1cc(NC(=O)CN2CCNC(=O)C2)on1`, the Percent Effect was found to be 21.2%.

For `CN(C)c1ccc(NC(=O)NCc2ccccn2)cn1`, the Percent Effect is 18.8%.

Turning to `CNc1snc(C)c1C(=O)N1CCCC(n2nc(C)cc2C)C1` (stereo not given), the Percent Effect amounted to 15.4%.

As to `COc1ccc(CN2CCC[C@@H]3CN(C(=O)c4ccco4)C[C@@H]32)cc1`, the Percent Effect worked out at 10.3%.

With `O=C(c1cc(Cl)c2c(c1)OCCO2)N1CCCC(n2cncn2)C1` (stereo not given), the Percent Effect amounted to 0%.

Regarding `CCC(=O)N1CCC(O)(c2ncc(OC)nc2OC)CC1`, the Percent Effect was found to be 7.5%.

In the case of `CCCn1ncc2c(C(=O)Nc3n[nH]c(SC)n3)cc(C3CC3)nc21`, the Percent Effect is 17.5%.

For the molecule `Cc1nc(CN(C)C2CCN(CCCOc3ccccc3)C2)no1` (stereo not given), the Percent Effect was 21.2%.

On to `CCOc1ncccc1NC(=O)NC1CCCN(c2ncccn2)C1` (stereo not given), for which the Percent Effect turned out to be 30.6%.

For the molecule `COC(=O)NCc1cc2n(n1)CCCN(C(C)=O)C2`, the Percent Effect amounted to 12.2%.

As for `Fc1ccc(CN2CCC(c3n[nH]c4ncccc34)CC2)cc1F`, the Percent Effect was -5%.

Take `c1ccc(-c2nc(CN3CCc4c(ncn4C4CC4)C3)cs2)cc1`: the Percent Effect was found to be 18.8%.

Consider `Cc1ccc(C(=O)N2CCCC3(CCCC(=O)N3C)C2)cc1F` (stereo not given), for which the Percent Effect was 10%.

For `Cc1nn(C)c(N(C)C)c1CNC(C)c1cccc(OC(C)C)c1` (stereo not given), the Percent Effect came to 18.8%.

For the molecule `c1csc(-c2nc(CN3CCn4c(nnc4C4CC4)C3)co2)c1`, the Percent Effect stood at 5.13%.
